Laboratory results reported in PubChem BioAssay (Tox21).
Results filed as inconclusive are left out. A call without a number means that no potency is given here. Activity calls are given as the source filed them. Unless noted, calls follow the shape of the dose curve; as a rule, active = well fitted curve in the direction sought with a large enough effect in the repeat runs; inconclusive = weak or mixed curves; inactive = no such curve, though single readings can be large; an effect the other way counts as inactive or inconclusive.

Legend:
[1] = qHTS assay to identify aromatase inhibitors - cell viability counter screen (AID 743084);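 also: cells stimulated with testosterone during compound exposure; nearly all actives have a fitted effect of over 55% in size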
[2] = target: Aryl hydrocarbon receptor (Homo sapiens) (UniProt P35869); assay: qHTS assay to identify small molecule that activate the aryl hydrocarbon receptor (AhR) signaling pathway (AID 743085);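 also: HG2L7.5c1 human HepG2 liver cells with stably integrated DRE-driven firefly reporter; series mostly up to about 70 µM; nearly all actives have a fitted effect of over 15% in size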
Sequence of Aryl hydrocarbon receptor (Homo sapiens) (P35869 whole entry, looked up): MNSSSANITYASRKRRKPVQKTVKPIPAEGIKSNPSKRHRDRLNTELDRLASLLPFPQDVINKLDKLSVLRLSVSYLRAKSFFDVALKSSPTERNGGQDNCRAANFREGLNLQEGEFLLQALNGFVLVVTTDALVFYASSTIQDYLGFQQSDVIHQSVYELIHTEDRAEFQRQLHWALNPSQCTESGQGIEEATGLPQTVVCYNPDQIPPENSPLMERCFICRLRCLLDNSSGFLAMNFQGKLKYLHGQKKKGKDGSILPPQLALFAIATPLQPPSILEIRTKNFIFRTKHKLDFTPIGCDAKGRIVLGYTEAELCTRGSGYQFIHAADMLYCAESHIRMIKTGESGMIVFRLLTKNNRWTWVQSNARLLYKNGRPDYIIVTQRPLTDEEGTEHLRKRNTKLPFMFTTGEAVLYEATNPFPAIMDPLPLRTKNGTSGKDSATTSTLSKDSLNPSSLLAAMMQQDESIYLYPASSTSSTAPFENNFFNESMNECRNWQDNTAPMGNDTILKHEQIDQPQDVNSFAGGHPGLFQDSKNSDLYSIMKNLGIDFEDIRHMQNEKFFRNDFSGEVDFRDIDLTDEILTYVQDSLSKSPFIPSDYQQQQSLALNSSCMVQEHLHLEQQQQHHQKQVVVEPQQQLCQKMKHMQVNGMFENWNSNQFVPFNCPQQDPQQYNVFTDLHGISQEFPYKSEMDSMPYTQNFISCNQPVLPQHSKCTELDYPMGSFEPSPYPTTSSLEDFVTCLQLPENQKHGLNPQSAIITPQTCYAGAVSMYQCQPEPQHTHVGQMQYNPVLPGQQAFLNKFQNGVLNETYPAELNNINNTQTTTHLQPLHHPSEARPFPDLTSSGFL
Outline: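 Steps: seed HepG2-AhR-luc cells; allow 5 h at 37C; pin-transfer test compound or vehicle; incubate 24 h at 37C; add viability dye (30 min, 37C) and read fluorescence; add luciferase substrate (30 min, RT) and read luminescence.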

[3] = qHTS assay to identify small molecule that activate the aryl hydrocarbon receptor (AhR) signaling pathway - cell viability counter screen (AID 743086);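 also: HepG2 liver cells carrying the AhR DRE luciferase reporter; series mostly up to about 70 µM; nearly all actives have a fitted effect of over 45% in size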
Outline: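 HepG2-AhR-luc (HG2L7.5c1) cells, 4000/well, treated 24 h at 37 C with compound; viability measured as CellTiter-Fluor fluorescence after 30 min in the same wells as the luciferase read.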

[4] = qHTS assay to identify small molecule antagonists of the peroxisome proliferator-activated receptor gamma (PPARg) signaling pathway - cell viability counter screen (AID 743194); also: nearly all actives have a fitted effect of over 55% in size; also: potency is read from the fitted curve at half-maximal effect
Outline: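 Cytotoxicity counter screen in PPARg-bla HEK293H cells, same wells as reporter assay. Compounds plus 50 nM rosiglitazone (final) for 17 h at 37 C, then viability read by CellTiter-Glo luminescence.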

[5] = qHTS assay for small molecule agonists of the antioxidant response element (ARE) signaling pathway (AID 743202; active = well fitted activation curve with a large enough effect in the signal ratio in the repeat runs, not every such curve was filed as active; the % refers to the signal ratio; also: potency is read from the fitted curve at half-maximal effect)
Outline: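 HepG2 ARE-bla reporter line, 2,000 cells/well; 5 h preincubation 37 C/5% CO2; compound (DMSO) 16 h 37 C; B/G FRET substrate 2 h RT; fluorescence intensity.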

[6] = qHTS assay for small molecule agonists of the antioxidant response element (ARE) signaling pathway - cell viability counter screen (AID 743203; calls by dose curve; also: nearly all actives have a fitted effect of over 55% in size)
Outline: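 Parallel cytotoxicity read-out for the ARE-bla screen: HepG2 reporter cells, 16 hrs with compounds, then CellTiter-Glo luminescence.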

[7] = qHTS assay for small molecule activators of the heat shock response signaling pathway - cell viability counter screen (AID 743209); also: nearly all actives have a fitted effect of over 50% in size
Outline: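 To flag cytotoxic compounds, HSE-bla HeLa cells plated at 1500 cells/well were dosed for 5 h at 37 C, followed by the reporter FRET read and then CellTiter-Glo, with luminescence recorded 30 min after reagent addition.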

[8] = qHTS assay for small molecule activators of the heat shock response signaling pathway (AID 743210; active = well fitted activation curve with a large enough effect in the signal ratio in the repeat runs, with a control signal flat, not every such curve was filed as active; the % refers to the signal ratio;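 also: HeLa cells with beta-lactamase reporter driven by heat shock elements; series mostly up to about 63 µM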)
Outline: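 Beta-lactamase reporter read-out: FRET substrate fluorescence after 2.5 h at RT, following 5 h compound treatment at 37 C of HeLa cells carrying HSE-driven bla reporter; quantitative HTS format.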

[9] = qHTS assay to identify small molecule agonists of the peroxisome proliferator-activated receptor delta (PPARd) signaling pathway - cell viability counter screen (AID 743211); also: nearly all actives have a fitted effect of over 55% in size
Outline: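 Viability of GeneBLAzer PPARd UAS-bla HEK293H cells was assessed after 17 h compound incubation at 37C, using CellTiter-Glo reagent added after the reporter read and luminescence recorded 30 min later.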

[10] = target: Peroxisome proliferator-activated receptor delta (Homo sapiens) (UniProt Q03181); assay: qHTS assay to identify small molecule agonists of the peroxisome proliferator-activated receptor delta (PPARd) signaling pathway (AID 743212; calls by dose curve)
Sequence of Peroxisome proliferator-activated receptor delta (Homo sapiens) (Q03181 whole entry, looked up): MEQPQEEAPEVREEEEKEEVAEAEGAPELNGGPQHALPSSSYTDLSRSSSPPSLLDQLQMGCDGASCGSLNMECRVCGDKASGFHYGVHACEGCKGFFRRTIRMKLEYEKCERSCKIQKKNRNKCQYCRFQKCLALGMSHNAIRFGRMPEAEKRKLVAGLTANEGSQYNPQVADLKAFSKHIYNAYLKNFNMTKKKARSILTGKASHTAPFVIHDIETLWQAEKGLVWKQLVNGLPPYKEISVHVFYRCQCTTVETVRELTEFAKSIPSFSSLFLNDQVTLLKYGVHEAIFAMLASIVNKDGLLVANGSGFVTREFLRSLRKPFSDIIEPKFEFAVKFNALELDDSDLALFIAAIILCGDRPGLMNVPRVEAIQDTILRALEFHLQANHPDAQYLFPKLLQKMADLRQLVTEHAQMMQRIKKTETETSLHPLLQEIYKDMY
Outline: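 Read-out: beta-lactamase FRET fluorescence after 2 h room-temperature incubation with LiveBLAzer B/G substrate. Cells were HEK293H carrying a UAS-bla reporter for PPARd, treated at 37 C with DMSO-dissolved compounds.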

[11] = qHTS assay to identify small molecule antagonists of the peroxisome proliferator-activated receptor delta (PPARd) signaling pathway - cell viability counter screen (AID 743213); also: nearly all actives have a fitted effect of over 50% in size
Outline: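 HEK293H cells with the PPARd UAS-bla reporter, co-treated 17 h at 37 C with compounds and L165041 (300 nM final), were lysed with CellTiter-Glo. Luminescence indicated viable cell content.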

[12] = target: Peroxisome proliferator-activated receptor delta (Homo sapiens) (UniProt Q03181); assay: qHTS assay to identify small molecule antagonists of the peroxisome proliferator-activated receptor delta (PPARd) signaling pathway (AID 743215; active = well fitted inhibition curve with a large enough effect in the signal ratio in the repeat runs, not every such curve was filed as active; the % refers to the signal ratio;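 also: cells stimulated with agonist L165041 at 300 nM final during compound exposure; series mostly up to about 62 µM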)
Outline: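 Screen format: qHTS, antagonist mode. HEK293H PPARd-bla cells received compound and 300 nM L165041 (final), 17 h, 37 C. Beta-lactamase detected via FRET substrate fluorescence, 2 h, room temperature.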

[13] = qHTS assay to identify small molecule agonists of the farnesoid-X-receptor (FXR) signaling pathway - cell viability counter screen (AID 743218); also: nearly all actives have a fitted effect of over 45% in size
Outline: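 Same-well cytotoxicity check on FXR-UAS-bla HEK 293T cells: 5 h attachment, 16 h compound at 37 C, CellTiter-Glo luminescence read at room temperature after 30 min.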

[14] = qHTS assay to identify small molecule antagonists of the farnesoid-X-receptor (FXR) signaling pathway - cell viability counter screen (AID 743221; active = well fitted cell-killing curve with a large enough effect in the repeat runs, not every such curve was filed as active; also: nearly all actives have a fitted effect of over 50% in size; also: potency is read from the fitted curve at half-maximal effect)
Outline: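 Quantitative HTS of the Tox21 10K library run in parallel with the beta-lactamase reporter read. HEK 293T cells carrying a UAS-driven bla reporter got compound and 50 uM CDCA (final) for 16 h; ATP-based luminescence followed.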

[15] = target: Vitamin D3 receptor (Homo sapiens) (UniProt P11473); assay: qHTS assay to identify small molecule agonists of the vitamin D receptor (VDR) signaling pathway (AID 743222; calls by dose curve)
Sequence of Vitamin D3 receptor (Homo sapiens) (P11473 whole entry, looked up): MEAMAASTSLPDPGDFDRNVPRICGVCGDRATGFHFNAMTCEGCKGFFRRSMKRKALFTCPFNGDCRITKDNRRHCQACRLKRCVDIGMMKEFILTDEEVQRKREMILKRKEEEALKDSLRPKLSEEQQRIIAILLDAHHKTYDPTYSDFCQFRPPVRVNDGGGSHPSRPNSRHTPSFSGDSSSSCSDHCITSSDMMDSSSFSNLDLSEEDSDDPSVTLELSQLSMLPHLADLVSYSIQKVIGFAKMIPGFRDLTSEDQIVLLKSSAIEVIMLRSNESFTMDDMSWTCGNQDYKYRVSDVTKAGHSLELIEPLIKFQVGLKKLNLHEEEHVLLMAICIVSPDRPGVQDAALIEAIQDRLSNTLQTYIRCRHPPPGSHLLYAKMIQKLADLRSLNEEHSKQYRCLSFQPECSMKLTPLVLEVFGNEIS
Outline: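 Using LiveBLAzer B/G FRET detection, agonism was scored in VDR-bla cells exposed overnight (16 h, 37C) to DMSO-dissolved compounds; substrate incubation was 2 h at room temperature.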

[16] = target: Vitamin D3 receptor (Homo sapiens) (UniProt P11473); assay: qHTS assay to identify small molecule antagonists of the vitamin D receptor (VDR) signaling pathway (AID 743223; active = well fitted inhibition curve with a large enough effect in the signal ratio in the repeat runs, not every such curve was filed as active; the % refers to the signal ratio)
Outline: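 Fluorescence from LiveBLAzer B/G FRET substrate, read after 2 h at room temperature, reflects beta-lactamase reporter activity in VDR-bla cells treated 16 h at 37C with compounds and agonist 1alpha,25-dihydroxyvitamin D3 (3 nM final).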

[17] = target: Peroxisome proliferator-activated receptor gamma (Homo sapiens) (UniProt P37231); assay: qHTS assay to identify small molecule agonists of the peroxisome proliferator-activated receptor gamma (PPARg) signaling pathway (AID 743094; active = well fitted activation curve with a large enough effect in the signal ratio in the repeat runs, not every such curve was filed as active; the % refers to the signal ratio)
Sequence of Peroxisome proliferator-activated receptor gamma (Homo sapiens) (P37231 whole entry, looked up): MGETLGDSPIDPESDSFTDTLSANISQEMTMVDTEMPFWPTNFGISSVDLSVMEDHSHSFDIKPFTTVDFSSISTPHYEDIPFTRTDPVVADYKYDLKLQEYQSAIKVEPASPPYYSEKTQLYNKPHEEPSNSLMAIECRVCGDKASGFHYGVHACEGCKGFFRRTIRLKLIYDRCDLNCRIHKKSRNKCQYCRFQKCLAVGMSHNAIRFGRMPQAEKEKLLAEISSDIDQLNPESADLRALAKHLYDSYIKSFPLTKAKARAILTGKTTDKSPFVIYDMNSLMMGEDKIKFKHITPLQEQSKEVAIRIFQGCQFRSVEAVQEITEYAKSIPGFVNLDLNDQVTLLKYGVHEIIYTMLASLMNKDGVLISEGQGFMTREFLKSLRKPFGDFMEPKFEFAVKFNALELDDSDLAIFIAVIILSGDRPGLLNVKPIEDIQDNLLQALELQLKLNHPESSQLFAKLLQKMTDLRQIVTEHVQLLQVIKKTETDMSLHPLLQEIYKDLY
Outline: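 Fluorescence-based beta-lactamase readout in HEK293H PPARg UAS-bla cells after 17 h compound exposure (37C) and 1 h B/G FRET substrate incubation at room temperature.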

[18] = target: Bile acid receptor (Homo sapiens) (UniProt Q96RI1); assay: qHTS assay to identify small molecule antagonists of the farnesoid-X-receptor (FXR) signaling pathway (AID 743217; active = well fitted inhibition curve with a large enough effect in the signal ratio in the repeat runs, not every such curve was filed as active; the % refers to the signal ratio)
Sequence of Bile acid receptor (Homo sapiens) (Q96RI1 whole entry, looked up): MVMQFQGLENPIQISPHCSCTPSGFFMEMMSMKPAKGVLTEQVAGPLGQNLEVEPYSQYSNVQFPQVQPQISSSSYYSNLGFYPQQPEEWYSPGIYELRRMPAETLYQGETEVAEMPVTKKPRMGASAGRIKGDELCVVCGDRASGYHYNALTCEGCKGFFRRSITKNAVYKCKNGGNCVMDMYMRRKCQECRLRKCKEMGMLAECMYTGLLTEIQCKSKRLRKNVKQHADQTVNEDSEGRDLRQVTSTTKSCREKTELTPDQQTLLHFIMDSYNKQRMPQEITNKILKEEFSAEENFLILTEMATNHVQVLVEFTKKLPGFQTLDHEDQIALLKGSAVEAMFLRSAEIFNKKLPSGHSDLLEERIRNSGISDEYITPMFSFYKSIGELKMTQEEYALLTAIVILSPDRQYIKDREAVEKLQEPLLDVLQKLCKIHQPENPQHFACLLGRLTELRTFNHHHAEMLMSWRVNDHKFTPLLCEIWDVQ
Outline: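 Quantitative HTS, beta-lactamase reporter format: FXR-UAS-bla HEK 293T cells co-treated 16 h at 37 °C with compounds and 50 uM final chenodeoxycholic acid, then read by B/G FRET fluorescence.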

[19] = target: Bile acid receptor (Homo sapiens) (UniProt Q96RI1); assay: qHTS assay to identify small molecule agonists of the farnesoid-X-receptor (FXR) signaling pathway (AID 743220; active = well fitted activation curve with a large enough effect in the signal ratio in the repeat runs, not every such curve was filed as active; the % refers to the signal ratio)
Outline: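 FXR-UAS-bla HEK 293T cells carrying a UAS-driven beta-lactamase reporter were plated for 5 h at 37C/5% CO2, then exposed to DMSO-dissolved Tox21 10K compounds for 16 h at 37C. A LiveBLAzer B/G FRET substrate was loaded for 2 h at room temperature before fluorescence reading.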

[20] = target: Peroxisome proliferator-activated receptor gamma (Homo sapiens) (UniProt P37231); assay: qHTS assay to identify small molecule antagonists of the peroxisome proliferator-activated receptor gamma (PPARg) signaling pathway (AID 743191; calls by dose curve; also: series mostly up to about 63 µM; nearly all actives have a fitted effect of over 30% in size)
Outline: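 GeneBLAzer PPARg UAS-bla HEK293H cells, 5 h post-plating, exposed to compounds 17 h at 37C. LiveBLAzer B/G FRET substrate added for 1 h at room temperature; beta-lactamase reporter read by fluorescence intensity.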

Compound | Potency [1] | Potency [2] | Potency [3] | Potency [4] | Potency [5] | Potency [6] | Potency [7] | outcome [8] | Potency [9] | outcome [10] | Potency [11] | outcome [12] | Potency [13] | Potency [14] | outcome [15] | Potency [16] | Potency [17] | outcome [18] | outcome [19] | Potency [20]
O=C(O)COC(=O)Cc1ccccc1Nc1c(Cl)cccc1Cl | inactive | inactive | inactive | inactive | inactive | inactive | inactive | inactive | inactive | inactive | inactive | inactive | inactive | inactive | inactive | inactive | – | – | – | –
COCCO | inactive | inactive | inactive | inactive | inactive | inactive | – | inactive | inactive | inactive | inactive | – | – | inactive | inactive | inactive | inactive | – | – | –
CC1=CCC(C(C)C)C=C1 (stereo unspecified) | inactive | inactive | inactive | inactive | – | inactive | inactive | inactive | inactive | – | inactive | – | inactive | inactive | – | – | inactive | – | – | –
Oc1ccc2c(c1)OCO2 | inactive | inactive | inactive | inactive | inactive | inactive | – | inactive | inactive | – | inactive | – | inactive | inactive | inactive | – | inactive | – | – | –
C#CCOC(=O)[C@@H](C)Oc1ccc(Oc2ncc(Cl)cc2F)cc1 | inactive | inactive | inactive | inactive | – | inactive | inactive | – | inactive | – | inactive | inactive | inactive | inactive | inactive | inactive | inactive | inactive | inactive | –
CC(C)CC=O | inactive | inactive | inactive | – | inactive | inactive | inactive | inactive | inactive | inactive | inactive | – | inactive | inactive | inactive | – | inactive | inactive | inactive | –
CC(C)c1ccc2c(C(C)C)cc(C(C)C)c(S(=O)(=O)O)c2c1 | inactive | inactive | inactive | inactive | – | – | inactive | inactive | inactive | – | – | inactive | inactive | inactive | inactive | – | inactive | inactive | inactive | –
FC(F)(F)C(F)(F)C(F)(F)C(F)(F)C(F)(F)C(F)(F)CCI | inactive | inactive | inactive | inactive | inactive | inactive | inactive | inactive | inactive | – | – | inactive | inactive | inactive | inactive | inactive | inactive | inactive | inactive | –
CN1CCC(=C2c3ccccc3C=Cc3ccccc32)CC1 | inactive | inactive | inactive | – | inactive | inactive | inactive | inactive | – | – | – | – | – | inactive | inactive | inactive | inactive | – | inactive | –
CN1CCN(C2=Nc3ccccc3Sc3ccc(Cl)cc32)CC1 | inactive | inactive | inactive | inactive | inactive | – | inactive | inactive | inactive | inactive | – | inactive | – | inactive | – | inactive | – | inactive | – | inactive
SC1CCCC1 | inactive | – | inactive | inactive | inactive | inactive | inactive | inactive | inactive | – | inactive | – | inactive | inactive | – | – | inactive | – | – | inactive
NC1CCN(c2nc3c(cc2F)c(=O)c(C(=O)O)cn3-c2ccc(F)cc2F)C1 (stereo unspecified) | inactive | inactive | inactive | inactive | 26.6 µM (active) | – | inactive | – | inactive | – | inactive | – | inactive | inactive | – | – | – | – | – | –
O=C(O)Cc1cc(I)c(Oc2ccc(O)c(I)c2)c(I)c1 | inactive | inactive | inactive | 24.5 µM (active) | 15.4 µM (active) | – | inactive | – | inactive | – | inactive | – | – | 54.9 µM (active) | – | – | – | – | – | –
